# Laboratory results reported in article PMC7862700, “An all-to-all approach to the identification of sequence-specific readers for epigenetic DNA modifications on cytosine”.
# Experiments:
# Assay in all cases: DAPPL (digital affinity profiling via proximity ligation, sequencing); 10 mM Tris-HCl pH 7.5, 50 mM NaCl, 1 mM DTT, 4% glycerol, room temperature, 30 min; GST-TFs on glutathione beads, 16-mer random dsDNA library, 0.1% formaldehyde crosslink after washing; high values mean tight binding
# [1] = biological target: T1, FEV (Homo sapiens, UniProt Q99581 1-238); conditions: protein: recombinant; tags: N-terminal GST; dsDNA, one strand shown
# T1 sequence: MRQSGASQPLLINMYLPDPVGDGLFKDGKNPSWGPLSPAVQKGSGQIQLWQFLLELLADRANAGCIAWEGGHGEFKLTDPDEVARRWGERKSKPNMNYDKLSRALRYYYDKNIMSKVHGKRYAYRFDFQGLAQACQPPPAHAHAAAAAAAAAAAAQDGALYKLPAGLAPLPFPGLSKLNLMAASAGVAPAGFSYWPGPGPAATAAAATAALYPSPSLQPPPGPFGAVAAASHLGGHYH
# In short: (§1)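 A tag-only sample was pooled with DNA-barcoded human transcription factors that had been expressed in yeast as GST fusions and captured on glutathione beads. The pools were incubated for 30 min at room temperature with 200 nmole of a random double-stranded 16-mer DNA library in Tris/NaCl/DTT/glycerol buffer, then washed, crosslinked with 0.1% formaldehyde, proximity-ligated (BsaI/T4 ligase, 1 h, 37 °C), PCR-amplified and sequenced on an Illumina NextSeq500. Binding signal is each hexamer's read frequency for a factor divided by its frequency for the tag-only sample.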
# [2] = biological target: ETV5 (Homo sapiens, UniProt P41161 1-510); conditions: protein: recombinant; tags: N-terminal GST; dsDNA, one strand shown
# Chain of ETV5 (P41161 whole entry): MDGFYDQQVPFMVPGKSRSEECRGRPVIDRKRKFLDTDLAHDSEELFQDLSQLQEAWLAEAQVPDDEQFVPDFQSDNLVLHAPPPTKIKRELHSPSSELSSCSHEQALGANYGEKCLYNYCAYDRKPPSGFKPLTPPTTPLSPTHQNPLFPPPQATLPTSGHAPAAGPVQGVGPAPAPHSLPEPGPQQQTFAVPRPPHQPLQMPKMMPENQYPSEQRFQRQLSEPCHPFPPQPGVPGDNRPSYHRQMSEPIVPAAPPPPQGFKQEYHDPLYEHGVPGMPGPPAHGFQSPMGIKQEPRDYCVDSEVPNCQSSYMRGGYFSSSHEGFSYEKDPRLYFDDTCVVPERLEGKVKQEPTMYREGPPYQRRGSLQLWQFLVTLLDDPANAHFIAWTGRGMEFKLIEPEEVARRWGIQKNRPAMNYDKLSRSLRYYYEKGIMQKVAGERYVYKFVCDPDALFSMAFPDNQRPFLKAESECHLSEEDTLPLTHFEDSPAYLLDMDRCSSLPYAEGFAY
# In short: as §1
# [3] = biological target: HSF1 (Homo sapiens, UniProt Q00613 1-529); conditions: protein: recombinant; tags: N-terminal GST; chain copies: 3; dsDNA, one strand shown
# Chain of HSF1 (Q00613 whole entry): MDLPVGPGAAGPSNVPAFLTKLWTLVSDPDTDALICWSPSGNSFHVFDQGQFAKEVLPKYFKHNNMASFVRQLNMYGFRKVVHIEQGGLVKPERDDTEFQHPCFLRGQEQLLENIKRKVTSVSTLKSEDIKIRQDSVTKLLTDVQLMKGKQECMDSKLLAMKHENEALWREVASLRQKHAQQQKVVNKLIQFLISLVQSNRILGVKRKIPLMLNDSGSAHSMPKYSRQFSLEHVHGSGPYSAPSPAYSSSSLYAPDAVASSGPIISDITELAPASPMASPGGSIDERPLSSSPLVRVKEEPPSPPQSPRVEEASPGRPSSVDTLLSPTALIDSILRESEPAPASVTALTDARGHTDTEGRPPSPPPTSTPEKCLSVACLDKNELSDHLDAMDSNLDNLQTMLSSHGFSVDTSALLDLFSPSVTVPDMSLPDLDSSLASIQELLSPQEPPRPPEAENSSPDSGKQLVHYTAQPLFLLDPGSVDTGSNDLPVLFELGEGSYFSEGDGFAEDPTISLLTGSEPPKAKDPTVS
# In short: as §1
# [4] = biological target: T2, SPIC (Homo sapiens, UniProt Q8N5J4 1-248); conditions: protein: recombinant; tags: N-terminal GST; dsDNA, one strand shown
# T2 sequence: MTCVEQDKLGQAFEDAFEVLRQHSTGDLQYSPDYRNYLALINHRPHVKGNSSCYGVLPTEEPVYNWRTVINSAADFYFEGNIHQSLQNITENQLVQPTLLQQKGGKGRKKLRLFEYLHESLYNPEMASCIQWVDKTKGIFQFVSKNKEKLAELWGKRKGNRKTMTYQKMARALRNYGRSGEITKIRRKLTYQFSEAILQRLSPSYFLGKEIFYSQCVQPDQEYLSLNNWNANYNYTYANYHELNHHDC
# In short: as §1
# [5] = biological target: ELF4 (Homo sapiens, UniProt Q99607 1-663); conditions: protein: recombinant; tags: N-terminal GST; dsDNA, one strand shown
# Chain of ELF4 (Q99607 whole entry): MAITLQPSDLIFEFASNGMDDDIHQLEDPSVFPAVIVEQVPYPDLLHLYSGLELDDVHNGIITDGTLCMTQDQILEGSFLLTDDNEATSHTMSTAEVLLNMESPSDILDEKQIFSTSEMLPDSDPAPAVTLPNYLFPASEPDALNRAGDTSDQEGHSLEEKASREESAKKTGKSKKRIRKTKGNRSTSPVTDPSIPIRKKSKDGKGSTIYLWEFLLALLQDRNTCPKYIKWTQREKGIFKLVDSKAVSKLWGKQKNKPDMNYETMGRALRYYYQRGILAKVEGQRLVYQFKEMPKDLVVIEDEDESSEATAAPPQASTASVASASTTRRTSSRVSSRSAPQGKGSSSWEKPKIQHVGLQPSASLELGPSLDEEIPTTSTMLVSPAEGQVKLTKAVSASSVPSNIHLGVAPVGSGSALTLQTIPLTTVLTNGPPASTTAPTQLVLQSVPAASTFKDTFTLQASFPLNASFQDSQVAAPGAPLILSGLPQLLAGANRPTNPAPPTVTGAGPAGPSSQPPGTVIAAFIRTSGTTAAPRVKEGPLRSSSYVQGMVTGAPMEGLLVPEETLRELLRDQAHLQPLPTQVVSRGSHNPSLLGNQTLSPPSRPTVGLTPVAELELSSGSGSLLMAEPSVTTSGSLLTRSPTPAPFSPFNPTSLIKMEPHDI
# In short: as §1
# [6] = biological target: T3, ELK4 (Homo sapiens, UniProt P28324-2 1-405); conditions: protein: recombinant; tags: N-terminal GST; dsDNA, one strand shown
# T3 sequence: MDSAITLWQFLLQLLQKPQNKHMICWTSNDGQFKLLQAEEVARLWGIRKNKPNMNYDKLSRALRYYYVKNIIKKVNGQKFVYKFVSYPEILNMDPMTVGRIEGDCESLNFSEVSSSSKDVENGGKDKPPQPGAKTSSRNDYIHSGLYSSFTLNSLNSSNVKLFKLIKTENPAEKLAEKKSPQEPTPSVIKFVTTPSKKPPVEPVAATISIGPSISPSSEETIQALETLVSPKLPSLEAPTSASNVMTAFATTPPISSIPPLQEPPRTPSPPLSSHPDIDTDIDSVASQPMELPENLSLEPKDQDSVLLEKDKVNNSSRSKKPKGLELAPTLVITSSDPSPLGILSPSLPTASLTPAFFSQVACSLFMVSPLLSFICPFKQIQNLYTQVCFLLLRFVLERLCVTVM
# In short: as §1
# [7] = biological target: T4, ETV2 (Homo sapiens, UniProt O00321 1-342); conditions: protein: recombinant; tags: N-terminal GST; dsDNA, one strand shown
# T4 sequence: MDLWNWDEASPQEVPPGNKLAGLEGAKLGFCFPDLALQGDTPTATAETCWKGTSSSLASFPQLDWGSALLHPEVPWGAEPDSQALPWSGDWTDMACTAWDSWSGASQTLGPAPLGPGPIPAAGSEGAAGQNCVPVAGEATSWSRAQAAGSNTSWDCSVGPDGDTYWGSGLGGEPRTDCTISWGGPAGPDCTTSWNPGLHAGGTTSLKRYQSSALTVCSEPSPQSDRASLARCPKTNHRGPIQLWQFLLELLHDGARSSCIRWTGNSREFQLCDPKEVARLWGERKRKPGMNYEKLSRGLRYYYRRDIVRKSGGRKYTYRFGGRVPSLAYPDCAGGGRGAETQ
# In short: as §1
# [8] = biological target: T5, ELF3 (Homo sapiens, UniProt P78545 1-371); conditions: protein: recombinant; tags: N-terminal GST; dsDNA, one strand shown
# T5 sequence: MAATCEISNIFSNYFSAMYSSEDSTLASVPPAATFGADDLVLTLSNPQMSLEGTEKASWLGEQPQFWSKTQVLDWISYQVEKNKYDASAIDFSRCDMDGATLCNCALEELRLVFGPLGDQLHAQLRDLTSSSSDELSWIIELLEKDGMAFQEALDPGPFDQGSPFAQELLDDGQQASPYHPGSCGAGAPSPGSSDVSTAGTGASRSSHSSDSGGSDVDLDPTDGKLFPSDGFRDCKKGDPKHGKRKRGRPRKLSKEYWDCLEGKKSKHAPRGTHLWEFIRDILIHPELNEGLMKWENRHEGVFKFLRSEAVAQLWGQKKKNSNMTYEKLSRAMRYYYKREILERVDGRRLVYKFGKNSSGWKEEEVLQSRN
# In short: as §1
# [9] = biological target: CRX (Homo sapiens, UniProt O43186 1-299); conditions: protein: recombinant; tags: N-terminal GST; dsDNA, one strand shown
# Chain of CRX (O43186 whole entry): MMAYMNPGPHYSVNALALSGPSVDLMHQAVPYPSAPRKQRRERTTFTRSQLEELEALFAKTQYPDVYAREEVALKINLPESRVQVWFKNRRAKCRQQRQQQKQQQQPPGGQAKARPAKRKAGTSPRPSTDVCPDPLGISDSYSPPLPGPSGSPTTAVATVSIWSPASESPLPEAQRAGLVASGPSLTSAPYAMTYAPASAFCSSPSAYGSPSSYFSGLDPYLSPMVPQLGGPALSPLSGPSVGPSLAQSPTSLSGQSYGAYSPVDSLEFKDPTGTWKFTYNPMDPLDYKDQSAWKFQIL
# In short: as §1
# [10] = biological target: ETV1 (Homo sapiens, UniProt P50549 1-477); conditions: protein: recombinant; tags: N-terminal GST; dsDNA, one strand shown
# Chain of ETV1 (P50549 whole entry): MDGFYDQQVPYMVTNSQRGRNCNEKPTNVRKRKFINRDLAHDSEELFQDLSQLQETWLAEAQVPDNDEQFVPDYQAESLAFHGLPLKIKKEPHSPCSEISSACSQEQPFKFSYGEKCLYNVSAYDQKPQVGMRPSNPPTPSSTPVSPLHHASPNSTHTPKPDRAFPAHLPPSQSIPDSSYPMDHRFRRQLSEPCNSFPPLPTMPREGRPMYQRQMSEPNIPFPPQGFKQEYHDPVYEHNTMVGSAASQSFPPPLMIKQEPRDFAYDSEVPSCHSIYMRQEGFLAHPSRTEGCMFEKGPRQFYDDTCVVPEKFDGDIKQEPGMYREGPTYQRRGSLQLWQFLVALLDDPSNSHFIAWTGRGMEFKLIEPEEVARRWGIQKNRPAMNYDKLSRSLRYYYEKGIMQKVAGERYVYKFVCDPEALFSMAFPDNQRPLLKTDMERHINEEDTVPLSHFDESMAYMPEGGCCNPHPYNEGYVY
# In short: as §1
sequence,measurement,setting,value
GGCTCT,binding signal,[1],"1.35 fold enrichment (6-mer frequency, TF over GST control)"
same,binding signal,[2],"1.19 fold enrichment (6-mer frequency, TF over GST control)"
same,binding signal,[3],"1.32 fold enrichment (6-mer frequency, TF over GST control)"
same,binding signal,[4],"1.34 fold enrichment (6-mer frequency, TF over GST control)"
same,binding signal,[5],"1.37 fold enrichment (6-mer frequency, TF over GST control)"
same,binding signal,[6],"1.22 fold enrichment (6-mer frequency, TF over GST control)"
same,binding signal,[7],"1.4 fold enrichment (6-mer frequency, TF over GST control)"
same,binding signal,[8],"1.44 fold enrichment (6-mer frequency, TF over GST control)"
same,binding signal,[9],"1.27 fold enrichment (6-mer frequency, TF over GST control)"
same,binding signal,[10],"1.42 fold enrichment (6-mer frequency, TF over GST control)"
